Measurements from PubChem BioAssay AID1347420 (Sanford-Burnham Center for Chemical Genomics, 2020).
Hit rate of the full screen: of about 1,300 compounds, about 980 (75%) were called active. Inconclusive results (about 4%) are left out. This is one part of the list.

Target: Sulfhydryl oxidase 1 (Homo sapiens) (UniProt O00391)
Assay: inhibition of human sulfhydryl oxidase QSOX1 – biochemical, HyperBlu H2O2 luminescence, HTS, primary screen (AID 1347420); also: values above 100% were filed as inconclusive
Settings: recombinant QSOX1, HyperBlu H2O2 luminescence; at 12.5 µM; hits give high values; active = any value above zero

Chain of Sulfhydryl oxidase 1 (Homo sapiens) (O00391 whole entry, looked up): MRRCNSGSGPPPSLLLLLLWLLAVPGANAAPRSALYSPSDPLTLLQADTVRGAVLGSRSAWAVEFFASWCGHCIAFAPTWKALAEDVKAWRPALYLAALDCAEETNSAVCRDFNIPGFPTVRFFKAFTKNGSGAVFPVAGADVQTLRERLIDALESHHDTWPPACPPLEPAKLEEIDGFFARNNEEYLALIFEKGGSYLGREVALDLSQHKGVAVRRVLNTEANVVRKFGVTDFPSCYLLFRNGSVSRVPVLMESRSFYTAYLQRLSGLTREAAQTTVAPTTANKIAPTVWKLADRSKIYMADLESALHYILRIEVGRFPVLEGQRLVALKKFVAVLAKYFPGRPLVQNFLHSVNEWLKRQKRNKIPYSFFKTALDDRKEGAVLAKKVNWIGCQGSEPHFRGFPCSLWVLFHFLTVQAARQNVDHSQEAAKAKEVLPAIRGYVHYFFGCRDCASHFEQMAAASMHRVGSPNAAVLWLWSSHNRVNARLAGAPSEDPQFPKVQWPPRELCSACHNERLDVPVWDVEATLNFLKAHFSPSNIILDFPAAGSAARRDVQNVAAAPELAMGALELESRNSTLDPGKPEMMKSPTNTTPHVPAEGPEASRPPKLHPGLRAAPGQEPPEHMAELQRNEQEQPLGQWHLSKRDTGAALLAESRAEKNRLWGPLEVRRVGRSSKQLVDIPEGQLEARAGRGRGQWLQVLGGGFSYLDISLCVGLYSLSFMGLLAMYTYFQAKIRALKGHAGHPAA

Row | SMILES | inhibition
1 | COc1cc2nc(N3CCN(C(=O)OCc4ccccc4)C(C(=O)NC(C)(C)C)C3)nc(N)c2cc1OC (stereo unspecified) | 0.6% (active)
2 | O=[N+]([O-])c1ccc(CSc2ncnc3c2ncn3[C@@H]2O[C@H](CO)[C@H](O)C2O)cc1 (stereo partly specified) | 33.9% (active)
3 | CN(C)CC/C=C1\c2ccccc2COc2ccccc21 | 5% (active)
4 | Nc1nc2ccc(OC(F)(F)F)cc2s1 | 7.2% (active)
5 | NCC1OC(O[C@@H]2[C@H](O)C(OC3C(O)C(N)CC(N)C3OC3OC(CO)C(O)C(O)C3N)O[C@@H]2CO)C(N)C(O)C1O (stereo partly specified) | -0.2% (inactive)
6 | NCCCC(N)(C(=O)O)C(F)F (stereo unspecified) | 4.1% (active)
7 | O=c1cc(-c2ccccc2F)[nH]c2cc3c(cc12)OCO3 | 6.4% (active)
8 | CCc1ccc2c(-c3cccc(Cl)c3)nc(=O)n(CC)c2n1 | 20% (active)
9 | COC(=O)c1c(C)[nH]c(C)c1C(=O)c1ccccc1Cc1ccccc1 | -0.5% (inactive)
10 | O=C(N[C@@H](Cc1ccccc1)C(=O)CCl)OCc1ccccc1 | 0.2% (active)
11 | N=S(=O)([O-])Cc1noc2c1C=C[C+]=C2 | 9.3% (active)
12 | CC(N)=O | 37.1% (active)
13 | CCN1CCC[C@H]1CNC(=O)c1c(O)c(Cl)cc(Cl)c1OC | 14.4% (active)
14 | CCC(C)N(C)C(=O)c1cc2ccccc2c(-c2ccccc2Cl)n1 (stereo unspecified) | 14% (active)
15 | O=C(O)c1cc(=O)c2ccccc2[nH]1 | -7.5% (inactive)
16 | CCCc1c(-c2ccc(O)cc2)nn(-c2ccc(O)cc2)c1-c1ccc(O)cc1 | 68.4% (active)
17 | COC(=O)[C@H](NC(=O)c1cc(-c2ccccc2)nc2ccccc12)c1ccccc1 | 4.2% (active)
18 | CCCCCN(C)CCC(O)(P(=O)(O)O)P(=O)(O)O | -4.8% (inactive)
19 | Cc1cccc(C2CN(C)CCc3c2cc(O)c(O)c3Cl)c1 (stereo unspecified) | 97.2% (active)
20 | COc1ccc([C@@H]2Sc3ccccc3N(CCN(C)C)C(=O)[C@@H]2OC(C)=O)cc1 | 10.6% (active)
21 | CCOC(=O)N1CCN(/[N+]([O-])=N/Oc2ccc([N+](=O)[O-])cc2[N+](=O)[O-])CC1 | 73.3% (active)
22 | CN1CCN(CC(=O)N2c3ccccc3C(=O)Nc3cccnc32)CC1 | -3.2% (inactive)

Row | SMILES | inhibition
23 | COCCOC(=O)C1=C(C)NC(C)=C(C(=O)OC(C)C)C1c1cccc([N+](=O)[O-])c1 (stereo unspecified) | 16.8% (active)
24 | Clc1ccc2c(c1)C(N1CCNCC1)=Nc1ccccc1O2 | 21.3% (active)
25 | CN(C)c1nc2c(Br)c(Br)c(Br)c(Br)c2[nH]1 | 46.6% (active)
26 | O=C(CCCN1CCC(O)(c2ccc(Cl)cc2)CC1)c1ccc(F)cc1 | 4.3% (active)
27 | Cc1nn(-c2ccccc2)c(C)c1C=NN1CCN(Cc2ccccc2)CC1 | -0.7% (inactive)
28 | CNCCC=C1c2ccccc2CCc2ccccc21 | 0.1% (active)
29 | Nc1ccn([C@H]2CC[C@@H](CO)O2)c(=O)n1 | 9.9% (active)
30 | CN(C)CCC(c1ccccc1)c1ccccn1 (stereo unspecified) | 4.2% (active)
31 | CCCOC(=O)c1c(-c2ccccc2)nc(CC)c(C(=O)SCC)c1CCC | -2.7% (inactive)
32 | CC(/C=C/c1cccc(Oc2ccc(F)cc2)c1)N(O)C(N)=O (stereo unspecified) | 17.2% (active)
33 | CNCCC(Oc1ccc(C(F)(F)F)cc1)c1ccccc1 (stereo unspecified) | -9.7% (inactive)
34 | CCCCCCCCc1ccc(-c2ccc(C(=O)O)cc2)cc1 | 14.5% (active)
35 | CCN(CC)C(=O)c1ccc(O)c(OC)c1 | 17.3% (active)
36 | O=[N+]([O-])c1ccc(-c2nc(-c3ccc(F)cc3)c(-c3ccncc3)[nH]2)cc1 | 92.4% (active)
37 | Cc1cc(NC(=O)Nc2ccc3c(ccn3C)c2)sn1 | 13.4% (active)
38 | Cc1ccc(S(=O)(=O)NC(=O)NN2CCCCCC2)cc1 | 49.9% (active)
39 | CCn1cc(C(=O)O)c(=O)c2cc3c(cc21)OCO3 | -7.6% (inactive)
40 | CN=C(N)NCCC[C@H](N)C(=O)O | 1.3% (active)
41 | CC1CC2C3CCC4=CC(=O)C=C[C@]4(C)[C@@]3(F)[C@@H](O)C[C@]2(C)[C@@]1(O)C(=O)CO (stereo partly specified) | 11.4% (active)
42 | COC1=C(OC)C(=O)c2ccccc2C1=O | 37.3% (active)
43 | O=P(O)(O)C(Cl)(Cl)P(=O)(O)O | -4.1% (inactive)
44 | NC(N)=NCc1cccc(I)c1 | 0.4% (active)

Row | SMILES | inhibition
45 | C=CC[C@H](N)C(=O)O | 5.3% (active)
46 | NC1(C(=O)O)CCc2cc(C(=O)O)ccc21 (stereo unspecified) | 11.9% (active)
47 | CC(C)(Oc1ccc(CCNC(=O)c2ccc(Cl)cc2)cc1)C(=O)O | 5.4% (active)
48 | CN(C)CCCO[C@@H]1[C@H]2OC(C)(C)O[C@H]2O[C@@H]1C(O)CO (stereo partly specified) | 14.7% (active)
49 | CC(=O)O[C@H]1Cc2ccccc2N(C(N)=O)c2ccccc21 | -8.4% (inactive)
50 | CCCCNc1ccc(C(=O)OCCN(C)C)cc1 | 9.2% (active)
51 | NO | -43.8% (inactive)
52 | CCN(CC)CCCC(C)Nc1c2ccc(Cl)cc2nc2ccc(OC)cc12 (stereo unspecified) | -13% (inactive)
53 | Cc1ccccc1C(OCCN(C)C)c1ccccc1 (stereo unspecified) | 2.5% (active)
54 | CCn1c(=O)[nH]c2cc(Cl)c(Cl)cc21 | 20.4% (active)
55 | O=c1c(-c2ccc(O)cc2)coc2cc(O)cc(O)c12 | 33.2% (active)
56 | C1COC(NC(C2CC2)C2CC2)=N1 | -6.7% (inactive)
57 | CN(C)CCC(c1ccc(Cl)cc1)c1ccccn1 (stereo unspecified) | 6.9% (active)
58 | Nc1ncnc2c1ncn2[C@@H]1O[C@H](COP(=O)(O)OP(=O)(O)OP(=O)(O)OP(=O)(O)OC[C@@H]2O[C@H](n3cnc4c(N)ncnc43)C(O)[C@@H]2O)[C@H](O)C1O (stereo partly specified) | 11.6% (active)
59 | CCNC(=O)N1CCN(CCCC(c2ccc(F)cc2)c2ccc(F)cc2)CC1 | 8.8% (active)
60 | Clc1ccccc1C(c1ccccc1)(c1ccccc1)n1ccnc1 | -1.8% (inactive)
61 | Cc1nc2n(c(=O)c1CCN1CCC(c3noc4cc(F)ccc34)CC1)CCCC2O (stereo unspecified) | 0% (inactive)
62 | CC(C)NCC(O)COc1cccc2ccccc12 (stereo unspecified) | 10.3% (active)
63 | O=[N+]([O-])c1cccc2cn[nH]c12 | 16.8% (active)
64 | Oc1ccccc1O | 62.9% (active)
65 | COc1cccc(C(=O)NCCN2CCN(c3ccc(Cl)cc3)CC2)c1 | 45.7% (active)
66 | CCCNCC(O)COc1ccccc1C(=O)CCc1ccccc1 (stereo unspecified) | 9.1% (active)
